# System: HepG2
# Assay: GSK_TCMDC: Percent inhibition of human HepG2 cell line. Test compounds present at 10uM.
# Assay type: functional
row,Structure (SMILES),Inhibition [%]
1,COc1ccc(Nc2ncc3c(-c4ccc(NC(=O)c5cccc(C(F)(F)F)c5)cc4)c[nH]c3n2)cc1OC,26
2,CC(C)C1C(O)=C(c2ccc3ccccc3c2)C(=O)N1Cc1ccsc1 (stereo unspecified),11
3,Cc1nc(C)c(-c2ccc(C(=O)c3ccc(Cl)cc3)cc2)c(O)c1Br,10
4,Cc1cccc(C(=O)Nc2ccnc(N3CCC(N(C)Cc4cccc(C#N)c4)CC3)c2)c1.O=C(O)C(F)(F)F,5
5,CC(C)C(=O)NC(c1ccc(N(C)C)cc1)c1cc(Cl)c2cccnc2c1O (stereo unspecified),61
6,COc1cc(CNc2ccc(N3CCCC3)cc2)cc(Cl)c1OC,41
7,Clc1ccc(-c2ccc(C=NNc3nc(=Nc4ccccc4)[nH]c(=Nc4ccccc4)[nH]3)o2)cc1Cl,1
8,COc1ccc(N2CCN(CCCCNC(=O)c3ccc(NC(=O)c4cc(C(F)(F)F)cc(C(F)(F)F)c4)cc3)CC2)cc1OC,9
9,COc1cc(-c2[nH]c(-c3ccc(OCCN(C)C)cc3)cc2-c2ccncc2)ccc1Cl.Cl,3
10,CCOC(=O)c1c(CCc2ccc(C(F)(F)F)cc2)nc2c(c1-c1ccc(C(=O)N[C@@H](C)c3ccncc3)cc1)C(=O)N1CCC[C@@H]21,0
11,CCN(CC)CCN(Cc1ccc(-c2ccc(C(F)(F)F)cc2)cc1)C(=O)Cn1c(CCc2cccc(F)c2F)nc(=O)c2ccc(F)cc21.O=C(O)C(O)C(O)C(=O)O,14
12,O=C(Nc1cccc(-c2ccc(-c3nc4cc(F)ccc4[nH]3)s2)c1)c1cccnc1,46
13,O=C(/C=C/c1ccc(Cl)c(Cl)c1)NCCCCCN1CCC(NC(=O)c2cc(Cl)ccc2F)CC1,48
14,NC(=O)C1CCN(Cc2cccc(-c3cccc(-c4nc5cc(C(F)(F)F)ccc5[nH]4)c3)c2)CC1.O=C(O)C(F)(F)F,16
15,COc1ccc2cc(-c3nc(-c4c(Cl)cccc4Cl)[nH]c3-c3ccnc(NCCC4CCCN4C)c3)ccc2c1.O=C(O)C(F)(F)F (stereo unspecified),11
16,O=[N+]([O-])c1cccc(-c2ccc(C=NNc3cc(N4CCCC4)nc(N4CCCC4)n3)o2)c1,0
17,CC(C)(CNCc1cc(Cl)cc(Cl)c1)c1nc(-c2ccnc(N)n2)c(-c2ccc(Cl)c(O)c2)[nH]1.Cl,54
18,O=C(Nc1ccc(Cl)c(Cl)c1)Nc1cc(C(F)(F)F)ccc1Cl,0
19,O=C(Cc1ccccc1)NC(c1ccccc1)c1ccc2cccnc2c1O (stereo unspecified),49
20,COc1cc(C(=O)N2N=C(c3c(-c4ccccc4)c4cc(Br)ccc4[nH]c3=O)CC2c2cccc([N+](=O)[O-])c2)cc(OC)c1OC (stereo unspecified),1
21,OC(CNCc1ccccc1OCc1ccccc1)c1cc(C(F)(F)F)cc(C(F)(F)F)c1 (stereo unspecified),3
22,c1ccc(CN2CCN(c3cc(-c4cncc(-c5ccccc5)c4)nc(-c4ccccc4)n3)CC2)cc1,9
23,CCOc1ccccc1C(=O)N1CCc2cc3nccc(N4CCN5CCC[C@H]5C4)c3cc21,4
24,O=C(NCCc1ccc(F)cc1)c1ccc(N2CCN(c3ccncc3)CC2)nc1.O=C(O)C(F)(F)F,1
25,CCN(CC)/C(=N/C(=N)Nc1ccc(C)cc1)NCCCCCCN/C(=N\C(=N)Nc1ccc(C)cc1)N(CC)CC,10
26,COc1c(O)cc2oc(-c3ccc(O)cc3)cc(=O)c2c1O [HISPIDULIN],6
